BAZ2B block: qHTS Assay for Inhibitors of BAZ2B; Bromodomain adjacent to zinc finger domain protein 2B (Homo sapiens), Q9UIF8; Potency, µM (series often up to 114 µM), for inactives: at the highest dose activity change, negative = inhibition, actives largely listed as inhibitors; AID 504333, 2011; 360,000 compounds, 4.4% hits; AlphaScreen BAZ2B-H3K14Ac peptide displacement; also: % is scaled to controls: 0 for no effect and ±100 for the full control effect; nearly all actives have a fitted effect of over 60% in size
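Inhibition is scored as reduced AlphaScreen emission. The BAZ2B/b-H3(5-23)K14Ac complex (50 nM each) in PBS pH 7.4, 0.01% Tween-20 meets compound (up to 110 uM) for 30 min at RT before bead addition.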
Sfp PPTase inh: qHTS Assay for Inhibitors of Bacillus subtilis Sfp phosphopantetheinyl transferase (PPTase); Potency, µM, without a hit: largest response in the series, negative = inhibition, usual class: inhibitors; AID 1490, 2009; 310,000 compounds, 3.5% hits; Biochemical Sfp PPTase activity, qHTS;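 also: the enzyme is Sfp with the accession as filed and its product quenches rhodamine fluorescence; 0% = enzyme reaction without inhibitor and -100% = no enzyme wells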
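Sfp 15 nM + cpd, 15 min RT; start w/ rhodamine-CoA 5 uM, BHQ-2-YbbR 12.5 uM (final); 50 mM Hepes pH 7.6, 10 mM MgCl2, 0.01% NP-40, 0.01% BSA; read 525/598 nm at 0 and 30 min.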
L3MBTL1 block: qHTS Assay for the Inhibitors of L3MBTL1. Lethal(3)malignant brain tumor-like protein 1 (Homo sapiens), Q9Y468. AlphaScreen L3MBTL1–H3K9me1 peptide binding. Potency, µM (titrated, usually from 57.1 µM), inactives show top-dose activity, negative = inhibition, hits mostly inhibitors. 230,000 compounds, 0.66% hits. AID 485360, 2010; also: % is scaled to controls: 0 for no effect and ±100 for the full control effect; nearly all actives have a fitted effect of over 60% in size
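AlphaScreen assay: L3MBTL1 (50 nM final) was preincubated 30 min at room temperature with biotinylated H3(1-15)K9me1 peptide (75 nM final), then 30 min with library compounds; streptavidin donor and nickel chelate acceptor beads (10 ug/mL final) added, 30 min dark.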
G9a inh: qHTS Assay for Inhibitors of Histone Lysine Methyltransferase G9a. G9a H3K9 monomethylation, AlphaScreen, 2 h. Histone-lysine N-methyltransferase EHMT2 (Homo sapiens), Q96KQ7. Potency, µM (highest dose often 102 µM), inactives show at the top dose activity, negative = inhibition, most hits filed as inhibitors. 350,000 compounds, 8.8% hits; also: % is scaled to controls: 0 for no effect and ±100 for the full control effect; nearly all actives have a fitted effect of over 75% in size
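Enzyme 20 nM + cpd, 15 min RT; add b-H3K9 pep 500 nM / SAM 20 uM; 2 h RT; anti-H3K9me1 Ab 0.5 ug/mL + SA donor / anti-rabbit acceptor beads 20 ug/mL each, 10 min; AlphaScreen read.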
HP1b binding inh: HTS for Inhibitors of HP1-beta Chromodomain Interactions with Methylated Histone Tails. Chromobox protein homolog 1 (Homo sapiens), P83916. AlphaScreen HP1-beta / biotin-H3K9me3 peptide binding. Potency, µM (series often up to 114 µM), for the others: top-dose activity change, negative = inhibition, usual class: inhibitors. 390,000 compounds, 0.56% hits. AID 540317, 2011; also: nearly all actives have a fitted effect of over 70% in size
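HP1-beta protein (50 nM final) preincubated 30 min at room temperature with biotinylated H3(1-18)K9me3 peptide (50 nM) in PBS pH 7.4, 0.01% Tween-20, then compound added for 30 min. AlphaScreen streptavidin donor/nickel chelate acceptor beads (10 ug/mL final), 30 min dark, luminescence read.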
JMJD2A Tudor inh: qHTS Assay for Inhibitors of JMJD2A-Tudor Domain; AlphaScreen JMJD2A-Tudor / H3K4me3 peptide binding; Potency, µM (highest dose often 114 µM), for the others: at the highest dose activity change, negative = inhibition, actives largely listed as inhibitors; 390,000 compounds, 4.4% hits; AID 504339, 2011; also: % is scaled to controls: 0 for no effect and ±100 for the full control effect; nearly all actives have a fitted effect of over 50% in size
Target sequence (O75164 whole entry, looked up, the tested form may be a part): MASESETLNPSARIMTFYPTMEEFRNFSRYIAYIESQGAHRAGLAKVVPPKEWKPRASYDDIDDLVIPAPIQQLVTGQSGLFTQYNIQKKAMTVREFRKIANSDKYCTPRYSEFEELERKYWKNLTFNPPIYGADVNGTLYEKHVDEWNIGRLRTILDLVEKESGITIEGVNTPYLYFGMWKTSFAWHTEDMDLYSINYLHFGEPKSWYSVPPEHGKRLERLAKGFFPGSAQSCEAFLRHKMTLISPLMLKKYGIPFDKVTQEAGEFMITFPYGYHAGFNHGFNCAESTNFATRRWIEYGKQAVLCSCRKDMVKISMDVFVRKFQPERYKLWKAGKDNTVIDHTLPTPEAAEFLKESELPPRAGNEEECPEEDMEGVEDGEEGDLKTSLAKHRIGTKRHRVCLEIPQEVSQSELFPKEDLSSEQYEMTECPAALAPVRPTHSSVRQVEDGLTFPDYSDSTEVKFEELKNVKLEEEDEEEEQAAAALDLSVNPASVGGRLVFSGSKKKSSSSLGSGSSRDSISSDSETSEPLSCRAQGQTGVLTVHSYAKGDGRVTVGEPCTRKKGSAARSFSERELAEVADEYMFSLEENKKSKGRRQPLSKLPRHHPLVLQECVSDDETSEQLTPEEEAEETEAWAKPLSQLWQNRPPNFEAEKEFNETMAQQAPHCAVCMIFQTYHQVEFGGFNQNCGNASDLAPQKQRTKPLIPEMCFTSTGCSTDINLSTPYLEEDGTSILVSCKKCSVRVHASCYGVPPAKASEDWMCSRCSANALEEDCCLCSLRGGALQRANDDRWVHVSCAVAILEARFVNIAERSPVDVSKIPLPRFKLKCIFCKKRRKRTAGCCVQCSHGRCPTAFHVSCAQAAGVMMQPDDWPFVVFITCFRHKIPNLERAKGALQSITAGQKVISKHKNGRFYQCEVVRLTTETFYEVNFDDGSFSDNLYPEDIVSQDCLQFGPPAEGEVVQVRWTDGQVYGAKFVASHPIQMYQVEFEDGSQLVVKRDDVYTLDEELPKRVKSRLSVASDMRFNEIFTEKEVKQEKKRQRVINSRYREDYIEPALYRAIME
Numbers without * were called inactive; ? = inconclusive; . = no result given; ! = a repeat was not active; [ ] = remark or other dose. Sampled rows, rich in hits. Any-hit rate of the full collection: about 12%. Calls follow the shape of the dose curve; as a rule, active = well fitted curve in the direction sought with a large enough effect; inconclusive = small, poorly fitted or top-dose-only effect, or another doubt; inactive = no such curve, though single readings can be large; an effect the other way counts as inactive or inconclusive. Potency is read from the fitted curve at half-maximal effect.

SMILES | BAZ2B block | Sfp PPTase inh | L3MBTL1 block | G9a inh | HP1b binding inh | JMJD2A Tudor inh
CN1CCN(S(=O)(=O)c2cccs2)CC1 | -14% | 12% | 9% | 6% | 8% | -12%
N/C(=N\OC(=O)COc1ccc(Br)cc1Cl)c1ccccn1 | 7% | -12% | 9% | ? | 20% | 79µM*
COc1ccc(OC)c(-n2c(=S)[nH]c3cc(C(=O)N4CCC(C(N)=O)CC4)ccc3c2=O)c1 | 0% | -24% | 5% | ? | 57% | 16µM*
CSCC[C@H](NC(=O)[C@@H]1Cc2ccccc2CN1)C(=O)Nc1ccc2c(c1)OCCO2 | ? | 4% | . | 50µM* | 31% | -34%
CC1(C)CC(C)(c2ccc(O)cc2O)N(c2ccc3ccccc3c2)C(=S)N1 (stereo not drawn) | 45µM* | 25% | -20% | ? | -33% | ?
Cc1ccc(C(=O)NNC2=Nc3cccc4cccc2c34)cc1 | 4% | 4% | -17% | 17% | 28% | -21%
Cc1cc(S(=O)(=O)n2ccnc2C(C)C)cc([N+](=O)[O-])c1C | -12% | . | . | 8%[59 µM] | 23% | -13%
COc1cc(NC(=O)NC(C)(C(F)(F)F)C(F)(F)F)cc(OC)c1OC | 0% | 7% | . | 50µM* | 18% | -5%[57.1 µM]
O=C(CCCCCCCC(=O)c1ccccc1)c1ccccc1 | 445% | 11% | 173% | 472%[59 µM] | 161% | 288%
Cc1c(N=Nc2c(-c3ccc([N+](=O)[O-])cc3)[nH]n(C(N)=S)c2=O)cccc1[N+](=O)[O-] | ? | -6% | -6% | 50µM* | ? | ?
S=c1[nH]nc(C2CCCCC2)n1/N=C/c1c(Cl)cccc1Cl | -29% | -10% | . | 3.5µM* | 17% | -10%
CCCCCc1cc(=O)oc2c(C(CCN(CC)CC)c3ccc(N(C)C)cc3)c(OC)cc(OC)c12 (stereo not drawn) | 14µM* | ? | . | ? | ? | 28µM*
Cc1ccc(NC(=O)Cn2c(=O)n(Cc3ccccc3)c(=O)c3c(C)c(C)sc32)c(C)c1 | -1% | . | . | 10%[59 µM] | 15% | -11%
CCOC(=O)C1CCCN(C(=O)CCS(=O)(=O)c2cc3c(cc2Cl)NC(=O)CO3)C1 (stereo not drawn) | -9% | . | . | -23%[59 µM] | 12% | -7%
C=CC#CC[N+]1(CC#Cc2ccccc2)CCOCC1 | ? | ? | 10% | ? | 35µM* | 40µM*
C=CCN(Cc1ccc(Cl)s1)C(=O)c1cc(S(=O)(=O)N2CCOCC2)ccc1F | -2% | . | 4% | 7%[12.7 µM] | 60% | 4%
COCCSc1ccccc1C(=O)Nc1ccc([N+](=O)[O-])cc1OC | -29% | 16% | -12% | 22µM* | 17% | -13%
COc1ccc(-n2c3c(cc(C(=O)NNc4ccccc4C)c2=O)C(=O)CC(C)(C)C3)cc1 | . | 4% | . | 50µM* | 8% | -11%
Cc1nc2c(C(=O)NCc3ccccc3)c[nH]n2c(=O)c1Cc1ccccc1Cl | -14% | . | . | -25%[59 µM] | ? | -23%
CCc1nnc(N/N=C/c2ccc(N3CCC(C)CC3)c([N+](=O)[O-])c2)n1N | ? | 71µM* | -5% | 50µM* | -5% | ?
Oc1ccc(C(O)CNCCCCCCNCC(O)c2ccc(O)c(O)c2)cc1O (stereo not drawn) | . | ? | . | -40%[12.7 µM] | . | .
COc1ccc(-n2cc(C(=O)OCc3ccc(F)c(F)c3)c3ccccc3c2=O)cc1 | 1% | . | . | 24%[59 µM] | 17%[57 µM] | -10%
Cc1cc(N=Cc2c(O)n(-c3ccc(C)c(C)c3)c(=O)c3ccccc23)no1 | -16% | -15% | 8% | -7%[59 µM] | . | .
CCCCN1C=CC(=C2C(=O)c3ccccc3C2=O)C=C1 | 22% | 20% | . | 50µM* | 41% | -4%
Oc1ccc(Nc2nc3ccccc3nc2Nc2ccc(O)cc2)cc1 | 50µM* | -29% | . | 10µM* | ? | ?
SMILES | BAZ2B block | Sfp PPTase inh | L3MBTL1 block | G9a inh | HP1b binding inh | JMJD2A Tudor inh
CCCCN(CCCNC(=O)C1CCN(S(=O)(=O)CC)CC1)c1ccccc1 | -26% | 0% | -17% | 7.1µM* | -9% | -30%
CCOC(=O)N1CC=C2C(C#N)=C(N)C(C#N)(C#N)[C@H](c3ccc(OC(C)C)c(OCC)c3)[C@H]2C1 | ? | -18% | . | ? | 38% | -8%
O=S(=O)(Nc1ccc(S(=O)(=O)N2CCCC2)cc1)c1ccccc1Br | 12% | . | 2% | 3%[12.7 µM] | 43% | -3%
CC(=O)N1CC(C)Oc2ccc(S(=O)(=O)NC(CC(=O)O)c3ccc(C)cc3C)cc21 (stereo not drawn) | -2% | 18% | . | 79µM* | 22%[57 µM] | 2%
CC(=O)Nc1c(I)cc(I)c(C(=O)O)c1I | . | 12% | . | -42%[2.33 µM] | . | .
COc1ccc(/C=C(/NC(=O)c2ccc(OC)c(OC)c2)C(=O)NCCCn2ccnc2)cc1 | -11% | 2% | . | 14% | 4% | -9%
COc1cc(OC)c2c(-c3ccccc3)cc(=O)oc2c1C(CCN1CCCCC1)c1ccc2c(c1)OCO2 (stereo not drawn) | ? | 13µM*! | . | 1%[12.7 µM] | -20% | ?
COc1ccc(C(=O)NCc2ccc3[nH]c(C)cc3c2)cc1OC | ? | -25% | -6% | 35µM* | 24% | -30%
Nc1nc2c(nc(Br)n2C2O[C@H]3COP(=O)(O)O[C@@H]3C2O)c(=O)[nH]1 (stereo partly drawn) | . | . | . | 29%[12.7 µM] | . | .
NCCSSCCN | -12% | 45µM*! | . | 22µM* | 13µM* | -6%
O=C(Nc1ccccc1Cl)N1CCN(c2ccc3nnc(-c4ccccc4)n3n2)CC1 | -30% | 6% | . | 50µM* | 26% | -15%
COc1cc(C(CCN2CCOCC2)c2c(OC)cc(OC)c3c2OC(=O)CC3c2ccc(N(C)C)cc2)cc(OC)c1OC (stereo not drawn) | 14µM* | -5% | . | -9%[12.7 µM] | ? | 28µM*
Cc1ccc(CN2CCSc3ccc(C(=O)NCc4ccco4)cc32)cc1 | -18% | 7% | . | 71µM* | -9% | -32%
N#Cc1c(Nc2ccccc2)s[nH]c1=O | 1% | 20µM* | . | 13µM* | 19% | -30%
N#CC1=C2SCN(Cc3ccco3)CN2C(=O)CC1c1cccc2ccccc12 (stereo not drawn) | ? | 1.4µM* | -5% | 0.89µM* | ? | 56µM*
CC(C)CC(=O)Nc1ccc(S(=O)(=O)N2CCCC2)cc1 | 0% | 15% | 4% | 18%[59 µM] | 27% | -11%

Screening data deposited in PubChem by National Center for Advancing Translational Sciences (NCATS).
